# Target: T1, Kni (Drosophila melanogaster, UniProt P10734 2-102)
# T1 sequence: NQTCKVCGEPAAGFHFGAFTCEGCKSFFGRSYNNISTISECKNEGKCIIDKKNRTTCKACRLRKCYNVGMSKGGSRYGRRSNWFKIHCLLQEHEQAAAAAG
# Test: FP; 33 mM phosphate pH 7.0, 90 mM NaCl, 0.01% Tween 20, 0.1 mM DTT, 0.5% agarose; room temperature
# Conditions: tags: N-GST (pGEX-6P-1, kept); dsDNA, one strand shown
row,Sequence,binding signal
1,CAAAACTAGAGGACT,36 Kd / Kd of best base at the position
2,CAAATCTAGAGCACT,2.46 Kd / Kd of best base at the position
3,CAAAACTAAAGCACT,8.43 Kd / Kd of best base at the position
4,CAACACTAGAGCACT,31.8 Kd / Kd of best base at the position
5,CAATACTAGAGCACT,6.63 Kd / Kd of best base at the position
6,CAAAATTAGAGCACT,1.05 Kd / Kd of best base at the position
7,CAAAACTAGATCACT,1.39 Kd / Kd of best base at the position
8,CAAAACTAGAGCACC,2.3 Kd / Kd of best base at the position
9,CAAAACTACAGCACT,52.4 Kd / Kd of best base at the position
10,CAAAACTTGAGCACT,25.5 Kd / Kd of best base at the position

# Target: T2, Cad (Drosophila melanogaster, UniProt P09085 273-344)
# T2 sequence: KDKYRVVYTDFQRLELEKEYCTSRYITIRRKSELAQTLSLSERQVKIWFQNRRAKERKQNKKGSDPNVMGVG
# Test: FP; 20 mM Tris-acetate pH 7.0, 50 "nM" NaCl as printed (probably mM), 0.01% Tween 20, 0.1 mM DTT; conventional titration
# Conditions: tags: N-GST (pGEX-6P-1, kept); dsDNA, one strand shown
Sequence,binding signal,Kd [nM]
CACTTTTTATT,5.4 Kd / Kd of best base at the position,–
CAGTTTTTATA,1.11 Kd / Kd of best base at the position,–
CACTTTATATA,3 Kd / Kd of best base at the position,–
CACTTATTATA,2.8 Kd / Kd of best base at the position,–
CACTTTGTATA,27.9 Kd / Kd of best base at the position,–
CACCTTTTATA,1.7 Kd / Kd of best base at the position,–
CACTTTTTGTA,29 Kd / Kd of best base at the position,–
CACTTTTTATC,13.5 Kd / Kd of best base at the position,–
CACTGTTTATA,3.1 Kd / Kd of best base at the position,–
CACGTTTTATA,5.5 Kd / Kd of best base at the position,–
TACTTTTTATA,1.3 Kd / Kd of best base at the position,–
CACTTTTTAGA,16 Kd / Kd of best base at the position,–
CACTTTCTATA,37.9 Kd / Kd of best base at the position,–
CACTTCTTATA,16.8 Kd / Kd of best base at the position,–
CGCTTTTTATA,3.5 Kd / Kd of best base at the position,–
CACATTTTATA,2.5 Kd / Kd of best base at the position,–
CAATTTTTATA,2 Kd / Kd of best base at the position,–
CACTTTTTATA,–,~0.05
AACTTTTTATA,2.9 Kd / Kd of best base at the position,–
CACTTTTTACA,1.6 Kd / Kd of best base at the position,–
CACTTTTTTTA,181 Kd / Kd of best base at the position,–
CACTTTTAATA,4.1 Kd / Kd of best base at the position,–
CACTTTTTATG,2.2 Kd / Kd of best base at the position,–
CATTTTTTATA,6.67 Kd / Kd of best base at the position,–
GACTTTTTATA,1.8 Kd / Kd of best base at the position,–
CACTTGTTATA,16.7 Kd / Kd of best base at the position,–
CACTTTTTAAA,13.6 Kd / Kd of best base at the position,–
CACTTTTGATA,50.5 Kd / Kd of best base at the position,–
CACTTTTTCTA,287 Kd / Kd of best base at the position,–
CACTTTTCATA,17.6 Kd / Kd of best base at the position,–
